# The entries come from a sample that favours hits as a whole.
# ST2 IL33 inh – IL1RL1 inhibition | Q01638 | AlphaLISA ST2-Fc/biotin-IL-33 interaction, 1 h | inhibition, % for hits at 17 µM | 78,000 tested, 2.3% active | AID 1259354; in the data active = inhibition above about 30%
# Target sequence (Q01638 whole entry, looked up): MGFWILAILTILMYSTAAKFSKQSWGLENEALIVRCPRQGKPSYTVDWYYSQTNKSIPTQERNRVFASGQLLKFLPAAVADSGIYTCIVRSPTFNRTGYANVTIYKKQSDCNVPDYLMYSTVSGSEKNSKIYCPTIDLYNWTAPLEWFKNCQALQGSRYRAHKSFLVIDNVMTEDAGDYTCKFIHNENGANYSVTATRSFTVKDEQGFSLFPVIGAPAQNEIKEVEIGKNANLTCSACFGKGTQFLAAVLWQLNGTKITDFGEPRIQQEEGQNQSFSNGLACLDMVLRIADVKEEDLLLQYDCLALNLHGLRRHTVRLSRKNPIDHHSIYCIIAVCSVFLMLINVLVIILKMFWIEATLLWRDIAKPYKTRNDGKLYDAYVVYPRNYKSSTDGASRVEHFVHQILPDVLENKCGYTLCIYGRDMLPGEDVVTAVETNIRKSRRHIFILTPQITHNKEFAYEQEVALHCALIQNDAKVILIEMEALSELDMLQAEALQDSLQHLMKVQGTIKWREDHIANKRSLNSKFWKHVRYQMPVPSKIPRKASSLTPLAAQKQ
# Starred values were filed as active, the others as inactive; i = inactive; ! = a repeat was not active.
SMILES,ST2 IL33 inh
Cc1ccc2c3c(c(N)c(=O)[nH]c13)-c1ccccc1C2=O,51%*
CCN1C(=O)C2(C(C#N)=C(N)Oc3n[nH]c(-c4ccccc4)c32)c2ccccc21 (configuration not stated),i
Cc1cc(NC(c2cccc([N+](=O)[O-])c2)c2ccc3cccnc3c2O)no1 (configuration not stated),33%*
CCOc1cccc(S(=O)(=O)N=C2C=C(C(C)(C)C)C(=O)C(C(C)(C)C)=C2)c1,i
CCCCCC[C@H](O)[C@@H]1CCC2=C(O1)[C@H](O)CCC2=O,i
CCOC(=O)C(C)Sc1nc2c(c(=O)n1-c1ccc(Cl)cc1)SCC2 (configuration not stated),i
Cc1ccc(Oc2ncccc2CNC(=O)c2ccc3occc3c2)cn1,i
Cn1cnc2cc(NCc3ccccc3Cl)ccc21,i
CC(=O)Nc1ccc(Cl)c(C(=O)N(C)Cc2ccc3nsnc3c2)c1,i
Cc1ccc2nc(-c3ccc(C)o3)c(Nc3ccccc3)n2c1,i
COc1ccc(NC(=O)CN2N=NC3C(=O)N(c4ccc(Cl)cc4)C(=O)C32)cc1 (configuration not stated),i
O=C(NCCc1cccc2ccccc12)C1CCCN1S(=O)(=O)c1ccccc1 (configuration not stated),i
C=CCOC(=O)NCc1cnn2ccccc12,40%*
COc1ccc(C(=O)Nc2ccc(N3CCCC3)cc2)cc1OC,35%*
CCOc1c(Nc2ccccc2C)c(=O)c1=O,i
COc1ccc(C2CC(=O)C=C(Nc3ccccc3)C2)cc1 (configuration not stated),i
O=C(CN1C(=O)/C(=C\c2cccc(Cl)c2)Sc2ccccc21)NCCN1CCCCCC1,43%*
Cc1c(N=Cc2cc([N+](=O)[O-])ccc2N2CCCCCC2)c(=O)n(-c2ccccc2)n1C,42%*
CC(=O)Nc1cc(C(N)=O)cc(C(N)=O)c1,i
Cc1cc(-n2cnnc2C2CCOCC2)n(C)n1,i
Cc1ccc2c(c1)c1nc3ccccc3nc1n2CCN1CCOCC1,i
CN1CCCC2(CCN(C(=O)C3(c4ccccc4F)CC3)C2)C1=O (configuration not stated),i
CC1CCCN(CC(O)COc2ccc(C3CCCCC3)cc2)C1 (configuration not stated),i
CCOc1ccc(/C=C2\N=C(c3ccccc3Cl)OC2=O)cc1,i
CCC(C(=O)Nc1cccc(I)c1)c1ccccc1 (configuration not stated),i
SMILES,ST2 IL33 inh
COc1ccc(-c2ccc3c(c2)C(=O)N2CC[C@H](NC(=O)CCC(=O)O)[C@H]2C(=O)N3)cc1,46%*
COc1cc(/C=C/CO)ccc1OC/C=C(\C)CCC=C(C)C,i
O=C(c1sc2cc([N+](=O)[O-])ccc2c1Cl)N1CCOCC1,i
CCN(CC)c1ccc(NS(=O)(=O)c2ccc(OC)cc2)cc1,35%*
CCCC1COCCN1C(=O)c1cc(=O)c2ccccc2o1 (configuration not stated),40%*
Clc1ccc(-c2nc(-c3ccccc3)no2)cc1Cl,i
COC(=O)C1C(=O)C2=C(CC1C)NC(C)=C(C(=O)OCCOC(C)C)C2c1ccc(OC)cc1 (configuration not stated),i
Cc1ccc(NC(=O)CC(=O)NC(C)c2nc3ccc(C)cc3[nH]2)c(C)c1 (configuration not stated),i
CC1=NN(c2cccc(Cl)c2)C(=O)/C1=C\c1ccc(-c2ccc(C(=O)O)c(Cl)c2)o1,i
COc1cc(NC(=O)c2cc3cc4ccc(Cl)cc4nc3o2)cc(OC)c1OC,i
COCCOC(=O)c1c(C)oc2ccc(OCc3ccc(Cl)cc3Cl)cc12,i
Cn1c(=O)c2nc3ccc(N)cc3nc2n(C)c1=O,i
COCCNC(=O)NCCc1nc2cccnc2n1Cc1ccccc1,i
O=C(Cn1c(=O)sc2ccccc21)N1CCCC1,i
Cc1cccc(NC(c2ccccc2)c2ccc3ccc(C)nc3c2O)n1 (configuration not stated),36%*
COc1ccc(NC(=O)c2c(F)cccc2F)c([N+](=O)[O-])c1,i
CNC(=O)c1ccc(C)c([N+](=O)[O-])c1,i
NNC(=O)C1C[C@@H]1c1ccccc1 (some centres not stated),i
Cc1ccc(S(=O)(=O)Nc2ccccc2-c2ccccc2)cc1,i
COc1ccc(NC(=O)CCN2CCCCC2)c(OC)c1,i
CN1CCCC2(CC1)CCN(C(=O)CN1CCOC1=O)CC2,i
Oc1c(C=NC2CCCCC2)[nH]c2ccc(Br)c(Cl)c12,45%*
CNC(=O)CN1C(=O)/C(=C\c2ccc(C(F)(F)F)cc2)Sc2ccccc21,i
COc1ccccc1-c1coc2cc(OC(=O)C(C)(C)C)ccc2c1=O,i
O=C(c1ccc(NCc2ccc[nH]c2=O)nc1)N1CCC(N2CCOCC2)CC1,i
C=CCNc1nc(-c2ccc(OC)c(OC)c2)cs1,i
